Compound activity (PubChem BioAssay)
This is a sample that favours compounds with a hit; in the whole collection about 0.37% have one here.
HRas wt GTP: modulators of GTP binding to HRas wildtype, primary screen, biochemical, bead-based flow cytometry, multiplex; GTPase HRas (Homo sapiens), P01112; GST-Ras wt beads, Bodipy-FL-GTP binding; actives lie on both sides; GTP binding activity, % at 10 µM; 190,000 compounds, 0.14% hits; AID 759, 2007;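 active means GTP binding activity at least 20% away from the 100% baseline, either lowered as inhibitor or raised as activator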;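 further: 0% = unlabeled GTP competition control and 100% = no-compound control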
Target sequence (P01112 whole entry, looked up): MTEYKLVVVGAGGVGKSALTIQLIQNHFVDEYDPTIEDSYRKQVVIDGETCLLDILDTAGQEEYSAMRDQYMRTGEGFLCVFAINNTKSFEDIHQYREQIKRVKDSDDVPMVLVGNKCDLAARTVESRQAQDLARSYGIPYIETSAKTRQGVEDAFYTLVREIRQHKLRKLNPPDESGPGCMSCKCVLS
Rab7 wt modul: modulators of GTP binding to Rab7, primary screen, biochemical, wildtype, multiplex bead flow cytometry; GST-Rab7 beads, fluorescent GTP binding; actives lie on both sides; untreated = 100%, excess cold GTP = 0%; Rab7 GTPase wild type (dog), Bodipy-FL-GTP binding; GTP binding activity (percent of control), % at 10 µM; 190,000 compounds, 0.055% hits;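 active means fluorescent GTP binding to Rab7 beads changed by at least 20 points from the 100% baseline, either direction, mostly lower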;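 further: median green fluorescence of bound Bodipy-FL-GTP per Rab7 bead population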
Rac1 wt modul: wildtype Rac1 GTP binding modulators, primary screen, biochemical, GST-Rac1 beads, flow cytometry, multiplex; Ras-related C3 botulinum toxin substrate 1 (Homo sapiens), P63000; fluorescent GTP binding; actives lie on both sides; 0 = cold GTP competed, 100 = untreated; GTP binding activity (% of control), % at 10 µM; 190,000 compounds, 0.27% hits;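 active means GTP binding activity at least 20 points away from the 100% control level, either lower or higher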
Rab2 wt GTP: modulators of GTP binding to Rab2A wildtype, primary screen, biochemical, dog, bead-based flow cytometry, multiplex | Ras-related protein Rab-2A (Canis lupus familiaris), P61105 | GST-Rab2 wt beads, Bodipy-GTP binding | GTP binding activity, % at 10 µM | 190,000 compounds, 0.19% hits;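 active means GTP binding activity at least 20 points away from 100%, either lowered or raised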;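 further: 0% = beads with excess unlabeled GTP and 100% = no-compound control corrected for plate trend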
Rac1 act GTP bind: GTP binding modulators of activated mutant Rac1, primary screen, biochemical, bead-based flow cytometry, multiplex, fluorescent GTP; Ras-related C3 botulinum toxin substrate 1 (Homo sapiens), P63000; GST-Rac1 activated beads; actives lie on both sides; 100% means binding = to untreated wells; percent activity (GTP binding), % at 10 µM; 190,000 compounds, 0.11% hits;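 active means GTP binding at least 20 percentage points away from the 100% baseline, in either direction, so actives lie on both sides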
Cdc42 wt: modulators of GTP binding to wildtype Cdc42, primary screen, biochemical, multiplex bead flow cytometry, Bodipy-GTP; GST-Cdc42 beads; actives lie on both sides; percent activity (GTP binding), % at 10 µM; 190,000 compounds, 0.2% hits; AID 761, 2007;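 active means percent activity GTP binding at least 20 points away from the 100% baseline, either down as inhibitor or up as activator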;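 further: median bead fluorescence of bound Bodipy-FL-GTP at 100 nM; 0% = excess unlabeled GTP control and 100% = no compound control; below 100% means less GTP binding so inhibitor and above means activator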
Target sequence (P60953 whole entry, looked up): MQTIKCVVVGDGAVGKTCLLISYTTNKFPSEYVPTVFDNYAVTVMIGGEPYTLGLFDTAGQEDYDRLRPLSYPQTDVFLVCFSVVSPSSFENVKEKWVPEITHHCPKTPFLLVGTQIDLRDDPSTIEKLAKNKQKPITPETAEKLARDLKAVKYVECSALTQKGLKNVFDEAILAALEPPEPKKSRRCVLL
* = called active by the depositor; ? = inconclusive; [ ] = another dose, or the depositor's remark.

SMILES | HRas wt GTP | Rab7 wt modul | Rac1 wt modul | Rab2 wt GTP | Rac1 act GTP bind | Cdc42 wt
Nc1nonc1C(=O)NCCN=Cc1ccccc1O | 104 | 99 | 105 | 103 | 101 | 106
Cc1ccc(-c2cn3cccc(C)c3n2)cc1 | 112 | 120*[activator] | 108 | 118 | 107 | 109
Cc1ccc(-c2csc3nc(C)n(N)c(=O)c23)cc1 | 96 | 95 | 94 | 95 | 96 | 96
CCc1nnc(NS(=O)(=O)c2ccc(Nc3ccc4nonc4c3[N+](=O)[O-])cc2)s1 | 77* | 87 | 77* | 76* | 83 | 81
O=C(COC(=O)C12CC3CC(CC(C3)C1)C2)Nc1nc2c(F)c(F)c(F)cc2s1 | 94 | 93 | 93 | 94 | 96 | 74*
O=C(O)/C=C/C(=O)Nc1cccnc1 | 38* | 20* | 34* | 31* | 34* | 31*
O=Nc1c(O)[nH]c2ccc(F)cc12 | 96 | 102 | 100 | 96 | 93 | 94
CC(=O)Nc1ccc(Nc2ccc3c4c(cc(=O)n3C)-c3ccccc3C(=O)c24)cc1 | 86 | 93 | 77* | 85 | 87 | 88
O=C(NC(Cc1c[nH]c2ccccc12)C(=O)O)c1ccc(Br)cc1 (stereo unspecified) | 92 | 93 | 91 | 91 | 91 | 90
Cc1cc(/C=c2\sc3nc4ccccc4n3c2=O)c(C)n1-c1ccc(C(=O)O)cc1 | 88 | 94 | 81 | 85 | 76* | 78*
Cc1ccc(Cc2cnc(NC(=O)/C(C#N)=C/c3ccc(-c4ccc([N+](=O)[O-])cc4)o3)s2)cc1 | 82 | 79* | 84 | 83 | 83 | 82
COc1ccc(NC(=S)N2CCCN(Cc3cc(C)ccc3C)C2)cc1 | 99 | 94 | 103 | 98 | 94 | 96
CC(=O)c1cnc2n(c1=O)CCS2 | 100 | 103 | 102 | 99 | 102 | 103
COc1ccc(-c2cc(C#N)nc(N3CCN(C)CC3)n2)cc1 | 101 | 98 | 107 | 103 | 101 | 102
COc1cc2c(cc1NCc1ccccn1)oc1ccccc12 | 103 | 102 | 105 | 100 | 100 | 105
O=C(NCc1ccco1)c1cnn2c(C(F)F)cc(-c3ccccc3)nc12 | 98 | 99 | 99 | 98 | 96 | 97
Cc1ccc(C(=O)COC(=O)c2ccc3c(c2)C(=O)N(c2cccc4ncccc24)C3=O)cc1 | 76* | 84 | 71* | 71* | 75* | 77*
CCOC(=O)C1=NN(c2ccc(C)cc2)CC1C(=O)OC (stereo unspecified) | 96 | 95 | 123*[activator] | 97 | 97 | 118
Cc1cccc2cc(CN(CCCN(C)C)C(=S)NCCc3ccccc3)c(=O)[nH]c12 | 98 | 107 | 101 | 98 | 98 | 98
COc1ccc(CNC(=O)CN2C(=O)C3C4C=CC(C4)C3C2=O)cc1 (stereo unspecified) | 99 | 92 | 103 | 101 | 101 | 103
CCOc1ccc2nc(SCC(=O)N3c4ccccc4Sc4ccccc43)c(C#N)cc2c1 | 102 | 102 | 105 | 100 | 100 | 100
Cc1csc(NC(=O)c2cc(=O)[nH]c3ccc(S(=O)(=O)N4CCOCC4)cc23)n1 | 84 | 94 | 75* | 79* | 89 | 80
CC1=CC(=O)C=C(C)C1=NOS(=O)(=O)c1ccccc1 | 92 | 90 | 89 | 88 | 78* | 91
CCOC(=O)C1=C(N)OC2=C(C(=O)CCC2)C1c1ccco1 (stereo unspecified) | 97 | 98 | 94 | 101 | 92 | 94
O=C(NCc1ccc(Cl)cc1)c1cc([N+](=O)[O-])ccc1Cl | 100 | 96 | 102 | 97 | 96 | 100
SMILES | HRas wt GTP | Rab7 wt modul | Rac1 wt modul | Rab2 wt GTP | Rac1 act GTP bind | Cdc42 wt
O=C(CN(Cc1ccccc1)S(=O)(=O)c1ccc(S(=O)(=O)N2CCOCC2)cc1)Nc1ccccc1 | 99 | 101 | 103 | 100 | 101 | 102
O=C(CN1CCCCC1)N1CCCc2ccccc21 | 103 | 100 | 106 | 102 | 101 | 104
Cc1cnc(NC(=O)Cc2cccs2)s1 | 95 | 91 | 95 | 97 | 96 | 98
COc1ccc(-c2nnc(S/C(=C/c3ccc(Cl)cc3)C(=O)O)o2)cc1 | 83 | 85 | 81 | 75* | 73* | 74*
C=CCN1C(=O)/C(=C/C=C2/N(CC)c3ccc(S(=O)(=O)N(C)C)cc3N2CC)SC1=S | 79* | 96 | 81 | 86 | 84 | 83
CC(=O)Nc1ccc(NC(=O)c2ccccc2C)cc1 | 102 | 102 | 105 | 102 | 101 | 103
Cc1ccc2oc(=O)c3cc(C(=O)Nc4cc(-c5cccc(F)c5)no4)sc3c2c1 | 98 | 102 | 100 | 96 | 96 | 97
CCOC(=O)C1=NN(C(=O)c2ccc(OC)cc2)C(O)(c2ccc(Cl)cc2)C1 (stereo unspecified) | 98 | 95 | 99 | 96 | 98 | 100
CC(C)(C)C1CCc2onc(C(=O)NC3CCCC3)c2C1 (stereo unspecified) | 104 | 99 | 102 | 100 | 98 | 105
COc1cc2[nH]c(=S)nc(NCCC(C)C)c2cc1OC | 64* | 85 | 52* | 59* | 71* | 56*
COC(=O)c1c(N2C(=O)[C@H]3[C@@H](C2=O)[C@]2(C(=O)Nc4c(C)cc(C)cc42)N2CCC[C@@H]32)sc(C)c1C | 120*[activator] | 121*[activator] | 115 | 126*[activator] | 107 | 111
O=C(NC1CCCCCC1)c1cc(=O)[nH]c2ccc(S(=O)(=O)N3CCOCC3)cc12 | 96 | 92 | 98 | 94 | 100 | 97
CCOc1ccc(Cn2c3ccc(OC)cc3c3nc4ccccc4nc32)cc1 | 119 | ? | 124*[activator] | 130*[activator] | 115 | 103
COCCn1c(=S)[nH]c2cc(C(=O)N3CCc4ccccc4C3)ccc2c1=O | 102 | 103 | 124*[activator] | 103 | 95 | 104
COc1ccc(Cn2c(O)c(/C=N/NC(=O)c3cccnc3)c3ccccc3c2=O)cc1 | 87 | 96 | 60* | 83 | 72* | 68*
COc1ccc(-c2cc(C(F)(F)F)n3nc(C(=O)O)cc3n2)cc1OC | 86 | 84 | 77* | 80 | 85 | 81
